Compound activity: PubChem BioAssay, Center for Chemical Genomics, University of Michigan
The entries come from a sample that favours hits as a whole.
Dicer inh = human Dicer pre-microRNA cleavage inhibition | Q9UPY3 | cat-ELCCA pre-miR-21 Dicer processing, chemiluminescence; hits give high values | z-score at 25 µM | 47,000 tested, 6% active; in the data active = z-score above about 3, passing the limit was not always enough;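 note: plate controls were vehicle for no effect and no enzyme for full effect; higher signal means more uncleaved substrate so more Dicer inhibition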
Active calls of the source: *.

SMILES | Dicer inh
O=C1CC(Nc2ccc(N3CCCCC3)cc2)C(=O)N1c1ccccc1F (configuration not stated) | 3.31*
CCOc1cccc(=O)c2c(C)n(-c3ccc(OC)cc3)c(C)c12 | -0.08
Cc1c(-c2ccc(-c3ccccc3F)cc2)nc2ccc(F)cc2c1C(=O)O | 0.46
CCOC(=O)NC(=O)c1cn(Cc2ccco2)c(=O)[nH]c1=O | -0.32
O=C(c1ccc([N+](=O)[O-])cc1)N1CC(Oc2ccc(Cl)cc2)C1 | 0.42
COc1ccc2cccc3c2c1C=CC3=O | 4.22*
Cc1nnc(NC(=O)C(C)(C)C)s1 | 2.27
N#CC1C(=O)NC(N2CCN(Cc3ccccc3)CC2)=NC12CCCCC2 (configuration not stated) | -0.4
COc1cc2ccccc2cc1C(=O)Nc1sc2c(c1C#N)CCC2 | 2.84
CCOC(=O)c1cnc(C(F)(F)F)nc1Oc1ccccc1 | 0.7
Nc1nonc1C(=O)NCCNC(=O)c1cccc(Br)c1 | 5.23*
COc1ccc(OC)c(C2Nc3ccc4ncccc4c3C3=C2C(=O)CCC3)c1 (configuration not stated) | 0.43
CC(NC1=CC(=O)OC12CCCCC2)c1ccccc1 (configuration not stated) | -1.36
CC(CN1CCOCC1)OC(=O)c1ccco1 (configuration not stated) | 0.25
Cc1ccc(C2C3=C(CC(c4ccccc4)CC3=O)Nc3nc(C(F)(F)F)nn32)cc1 (configuration not stated) | 3.01*
CCC(CC)c1nc2cc(OC)c(OC)cc2c(=O)o1 | 0.71
COc1ccc(C(=O)CSc2nc3ccc(Cl)cc3[nH]2)cc1OC | 0.06
O=C(Nc1nnc(C2CC2)s1)c1ccccc1 | 0.18
O=C(Nc1ccc(Cl)cc1)N1CCOC1c1cccs1 (configuration not stated) | 4.16*
O=C(Cn1nc(C(F)(F)F)c2c1CCC2)Nc1ccc2c(c1)OCO2 | -0.16
O=C(CSc1nnc(-c2ccccc2)o1)c1ccccc1 | -1.12
CCOC(=O)CSc1ccc(C(=O)N(Cc2ccc3c(c2)OCO3)c2ccc(F)cc2)cc1[N+](=O)[O-] | -0.81
C/C(=N\OC(=O)c1ccc(C(F)(F)F)cc1)c1ccn(S(=O)(=O)c2ccccc2)c1 | -0.23
CCOC(=O)c1c(SC)nc2c(Cl)cccc2c1N1CCCCC1 | -1.92
CCN(CC)CCn1c(NCc2cccc(Br)c2)nc2ccccc21 | 3.86*
SMILES | Dicer inh
C=CCn1c(=O)c(C(=O)Nc2cccc(O)c2)c(O)c2ccccc21 | 11.3*
CCOC(=O)c1ccc([N+](=O)[O-])c(C)c1 | -2.52
Nc1[nH]nc2nc(-c3ccccc3)c3c(c12)CCC3 | 0.72
Cc1nn(C)c(NN2C(=O)c3cccc4cc([N+](=O)[O-])cc(c34)C2=O)c1[N+](=O)[O-] | -0.06
CC(C)Nc1ncnc2sc3c(c12)CCCC3 | -0.71
COCCCn1c2c(c(=O)[nH]c1=O)C(c1ccc(OC)cc1)C1=C(N2)c2ccccc2C1=O (configuration not stated) | -0.88
CCCCn1c(NCc2ccccn2)nc2ccccc21 | 1.16
OCc1ccccc1CN1CCOCC1 | 0.95
NS(=O)(=O)c1ccc(Sc2ccccc2)s1 | 0.44
CSc1ccc(C2c3c(oc4ccccc4c3=O)C(=O)N2c2nncs2)cc1 (configuration not stated) | 1.4
COC(=O)C1=C(O)CSC1=Nc1ccc(F)cc1 | 5.11*
CCOC(=O)C1=C(C)NC2=C(C(=O)CC(c3ccc(OC)cc3)C2)C1c1ccc(OC)cc1 (configuration not stated) | 1.28
FC(F)(F)/C(=N\Sc1c(-c2ccccc2)nc2ccccn12)c1ccccc1 | -1.48
O=S(=O)(Nc1nc2ccccc2nc1Nc1ccc(Cl)cc1)c1ccccc1 | 0.86
CCCCCSc1nnc2c(n1)OC(CC)N(C(C)=O)c1ccccc1-2 (configuration not stated) | -0.51
CSc1nnc2c(n1)OC(C)Nc1ccccc1-2 (configuration not stated) | 5.76
COc1ccccc1OCCN1CCN(C)CC1 | 4.77*
CC(C)(C)c1cc2nc(C(F)(F)F)cc(NNC(=O)Nc3ccccc3)n2n1 | 0.68
Cc1c(CC(=S)N2CCOCC2)sc2ccccc12 | -0.68
COc1cccc(N2CCn3c2nc2c3c(=O)n(CC(=O)O)c(=O)n2C)c1 | 1.48
CC(C)Sc1sc(C(=O)O)c(-c2ccc(Cl)cc2)c1C#N | 4.1*
O/N=C/c1ncc(C(F)(F)F)cc1Sc1ccc(Cl)cc1 | -0.53
O=C(Cc1c(F)cccc1Cl)NC(=O)Nc1ccc(Cl)cc1 | 0.22
